PLK1 PBD inh: blocks phosphopeptide binding to human PLK1 polo-box domain; Plk1 PBD binding of FITC phosphopeptide, fluorescence polarization; Potency, µM, inactives show max response, negative = inhibition, usual class: inhibitors; 360,000 tested, 2.8% active; AID 720504; note: series mostly up to about 57 µM; % is set by controls: 0 for no effect and ±100 for the full control effect; nearly all actives have a fitted effect of over 65% in size
G9a inh: inhibitors of human histone lysine methyltransferase G9a; Q96KQ7; Potency, µM (top dose mostly 102 µM), inactives show at the top dose activity, negative = inhibition, most hits filed as inhibitors; G9a H3K9 monomethylation, AlphaScreen, 2 h; 350,000 tested, 8.8% active; note: % is set by controls: 0 for no effect and ±100 for the full control effect; nearly all actives have a fitted effect of over 75% in size
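Enzyme 20 nM + cpd, 15 min RT; add b-H3K9 pep 500 nM / SAM 20 uM; 2 h RT; anti-H3K9me1 Ab 0.5 ug/mL + SA donor / anti-rabbit acceptor beads 20 ug/mL each, 10 min; AlphaScreen read.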
BAZ2B block: BAZ2B (human) inhibition. AlphaScreen BAZ2B-H3K14Ac peptide displacement. Potency, µM (titrated, usually from 114 µM), without a hit: top-dose activity change, negative = inhibition, usual class: inhibitors. 360,000 tested, 4.4% active. Q9UIF8; note: % is set by controls: 0 for no effect and ±100 for the full control effect; nearly all actives have a fitted effect of over 60% in size
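AlphaScreen displacement: compounds (up to 110uM) incubated 30 min at room temperature with a preformed 50 nM BAZ2B/50 nM biotinylated H3K14Ac peptide complex in PBS pH 7.4 with Tween-20. Donor and acceptor beads at 10 ug/mL final added, 20 min light-protected before reading.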
Sfp inh: Sfp phosphopantetheinyl transferase inhibition | AID 1490 | 310,000 tested, 3.5% active | Q9F4F7 | Biochemical Sfp PPTase activity, qHTS | Potency, µM, for the others: largest response in the series, negative = inhibition, actives largely listed as inhibitors;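 note: the enzyme is Sfp with the accession as filed and its product quenches rhodamine fluorescence; 0% = enzyme reaction without inhibitor and -100% = no enzyme wells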
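Reaction rates are the 30-min fluorescence difference (ex 525, em 598 nm) in wells containing 15 nM Sfp, 5 uM rhodamine-CoA and 12.5 uM BHQ-2-YbbR at pH 7.6 with 10 mM MgCl2.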
JMJD2A Tudor inh: inhibitors of human JMJD2A Tudor domain; O75164; Potency, µM (titrated, usually from 114 µM), inactives show top-dose activity change, negative = inhibition, usual class: inhibitors; AlphaScreen JMJD2A-Tudor / H3K4me3 peptide binding; AID 504339; 390,000 tested, 4.4% active; note: % is set by controls: 0 for no effect and ±100 for the full control effect; nearly all actives have a fitted effect of over 50% in size
Target sequence (O75164 whole entry, looked up, the tested form may be a part): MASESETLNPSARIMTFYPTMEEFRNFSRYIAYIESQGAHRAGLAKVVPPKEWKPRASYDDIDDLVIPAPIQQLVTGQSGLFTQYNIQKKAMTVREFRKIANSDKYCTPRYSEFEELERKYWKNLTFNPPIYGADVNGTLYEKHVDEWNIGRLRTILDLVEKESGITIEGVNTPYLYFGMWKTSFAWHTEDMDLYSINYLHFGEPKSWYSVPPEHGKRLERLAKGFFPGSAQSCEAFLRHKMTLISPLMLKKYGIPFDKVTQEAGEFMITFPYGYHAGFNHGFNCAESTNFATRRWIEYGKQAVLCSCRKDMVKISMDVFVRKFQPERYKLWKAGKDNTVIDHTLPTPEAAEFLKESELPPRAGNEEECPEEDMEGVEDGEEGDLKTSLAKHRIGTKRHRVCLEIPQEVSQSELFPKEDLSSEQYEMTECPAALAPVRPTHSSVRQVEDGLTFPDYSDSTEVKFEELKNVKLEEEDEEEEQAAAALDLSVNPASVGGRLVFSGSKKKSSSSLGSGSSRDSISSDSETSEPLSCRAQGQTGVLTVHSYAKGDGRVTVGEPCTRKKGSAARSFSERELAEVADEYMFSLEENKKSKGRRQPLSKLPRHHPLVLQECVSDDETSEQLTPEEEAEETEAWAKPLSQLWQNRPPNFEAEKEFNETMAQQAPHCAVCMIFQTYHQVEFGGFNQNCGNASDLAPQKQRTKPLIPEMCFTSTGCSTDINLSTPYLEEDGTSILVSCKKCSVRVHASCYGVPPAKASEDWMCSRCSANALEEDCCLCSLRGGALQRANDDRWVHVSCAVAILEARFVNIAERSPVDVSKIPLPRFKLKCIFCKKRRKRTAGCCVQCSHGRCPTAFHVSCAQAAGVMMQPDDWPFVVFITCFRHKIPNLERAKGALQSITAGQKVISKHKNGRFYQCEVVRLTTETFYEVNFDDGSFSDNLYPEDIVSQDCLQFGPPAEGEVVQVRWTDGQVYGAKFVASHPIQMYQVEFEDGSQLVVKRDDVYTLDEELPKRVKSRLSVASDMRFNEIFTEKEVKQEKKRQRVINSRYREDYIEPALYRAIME
HP1b binding inh: HP1-beta chromodomain-methylated histone interaction inhibition; Potency, µM (titrated, usually from 114 µM), inactives show at the highest dose activity change, negative = inhibition, most hits filed as inhibitors; 390,000 tested, 0.56% active; P83916; AlphaScreen HP1-beta / biotin-H3K9me3 peptide binding; note: nearly all actives have a fitted effect of over 70% in size
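HP1-beta protein (50 nM final) preincubated 30 min at room temperature with biotinylated H3(1-18)K9me3 peptide (50 nM) in PBS pH 7.4, 0.01% Tween-20, then compound added for 30 min. AlphaScreen streptavidin donor/nickel chelate acceptor beads (10 ug/mL final), 30 min dark, luminescence read.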
The depositor's hits bear a star; [ ] = another dose, or the depositor's remark. Hits are enriched below; roughly 12% of the tested compounds scored in any of these assays. Calls come from the whole dose curve; as a rule, active = well fitted curve in the direction sought with a large enough effect; inconclusive = small, poorly fitted or top-dose-only effect, or another doubt; inactive = no such curve, though single readings can be large; an effect the other way counts as inactive or inconclusive. Potency is the fitted concentration of half-maximal effect.

`COc1ccc(N2C(=O)CC(Sc3nc(C)cc(C)c3C#N)C2=O)cc1` (stereo not given) gave PLK1 PBD inh -7.8%, G9a inh inconclusive, BAZ2B block 4.4%, Sfp inh -7.0%, JMJD2A Tudor inh -4.3% and HP1b binding inh 10.5%.
For CC(C)CC(NC(=O)CC12CC3CC(CC(C3)C1)C2)C(=O)NC1=NCCS1 (stereo not given) the results were PLK1 PBD inh 15µM*, BAZ2B block 4.8%, Sfp inh 16.8%, JMJD2A Tudor inh 22.4µM* and HP1b binding inh 3.6%.
Screening CC1=C(C(N)=O)C(c2ccncc2)n2nc(-c3ccccc3Cl)nc2N1 (stereo not given) returned PLK1 PBD inh 29.9µM*, G9a inh -10.8%, BAZ2B block 9.1%, Sfp inh 6.2%, JMJD2A Tudor inh -5.6% and HP1b binding inh 1.8%.
Cc1cc(NC(=O)CSc2nnc3c(C)cc4cc5c(cc4n23)OCO5)no1 was read as G9a inh 35.5µM*, BAZ2B block -3.2% and Sfp inh 12.7%.
For Nc1ccc2c(c1)-c1ccccc1S(=O)(=O)N2 the results were PLK1 PBD inh -9.2%, G9a inh 31.6µM*, BAZ2B block inconclusive, Sfp inh -15.7%, JMJD2A Tudor inh inconclusive and HP1b binding inh -5.9%.
COc1cccc(OC)c1OCC(=O)Nc1ccc(S(=O)(=O)N2CCCC2)cc1 was read as PLK1 PBD inh -11.9%, JMJD2A Tudor inh -22.8% and HP1b binding inh 20.6%.
For CCN1CCCc2cc(CN(CCN3CCOCC3)C(=O)Nc3ccc(C)c(C)c3)ccc21 the results were PLK1 PBD inh -18.1%, G9a inh 8.91µM*, BAZ2B block 44.7µM*, Sfp inh -14.5%, JMJD2A Tudor inh 28.2µM* and HP1b binding inh inconclusive.
For Cc1ccc2oc(C(Cl)(Cl)Cl)cc(=O)c2c1 the results were PLK1 PBD inh -5.2%, G9a inh -3.2%[59 µM], BAZ2B block -1.8%, Sfp inh 6.7%, JMJD2A Tudor inh -14.0% and HP1b binding inh 19.2%.
Screening COc1ccc(C(=O)/C=C/C(=O)N(CC(=O)NC2CCCCC2)Cc2ccccc2)c(O)c1 returned PLK1 PBD inh 5.32µM*, BAZ2B block inconclusive, Sfp inh 1.78µM*, JMJD2A Tudor inh -16.8% and HP1b binding inh 33.2%.
C=C1C(=O)O[C@@H]2C3OC3(C)CC/C=C(\C)CC[C@@H]12 (stereo not given in full) was read as Sfp inh -0.7%.
For CCOc1ccc(C(=S)N2CCOCC2)cc1OCC the results were PLK1 PBD inh inconclusive, G9a inh 31.6µM*, BAZ2B block 7.8%, Sfp inh -19.7%, JMJD2A Tudor inh -10.9% and HP1b binding inh -24.0%.
`Cc1ccc([C@@H]2CC=C(C(=O)O)[C@H](c3ccc(F)cc3)N2S(=O)(=O)c2ccc(C)cc2)cc1` gave PLK1 PBD inh -19.7%, G9a inh -20.1%[2.33 µM], BAZ2B block 5.3%, JMJD2A Tudor inh -17.6% and HP1b binding inh 30.0%.
For Cc1ccc(NC(=O)Nc2cccc(Cl)c2)c(C(=O)O)c1 the results were PLK1 PBD inh 18.9µM*, G9a inh -4.1%[59 µM], BAZ2B block -2.6%, Sfp inh 9.5%, JMJD2A Tudor inh inconclusive and HP1b binding inh 12.7%.
For Cc1ccccc1-c1cc(C(=O)NCc2cccc(C(F)(F)F)c2)n(CC2CC(c3cccnc3)=NO2)n1 (stereo not given) the results were PLK1 PBD inh 8.8%, JMJD2A Tudor inh -19.3% and HP1b binding inh 75.6%.
For CCOc1ccccc1NC(=O)C(NCC1(N2CCCCC2)CCCCC1)c1ccccc1 (stereo not given) the results were PLK1 PBD inh -4.0%, G9a inh -6.0%, BAZ2B block 79.4µM*, Sfp inh inconclusive, JMJD2A Tudor inh 79.4µM* and HP1b binding inh -9.5%.
COc1ccc(NC(=O)c2ccco2)cn1 was read as PLK1 PBD inh -20.0%, G9a inh -13.3%, BAZ2B block 4.0%, Sfp inh 18.9%, JMJD2A Tudor inh -3.4% and HP1b binding inh 27.0%.
